Compound activity as filed in PubChem.
This excerpt belongs to a sample that is enriched for hits.
IDE exosite inh: insulin-degrading enzyme (human) exo-site inhibition. purified IDE, FL-6b probe fluorescence polarization; hits give low values. z-score at 20 µM. 17,000 tested, 6.3% active. AID 1259349;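 active means z-score of -3 or lower, meaning strong loss of probe binding signal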;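 further: His-tagged human IDE residues 42-1019 made in E. coli with 30 nM FL-6b probe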
An asterisk follows results filed as active; ! = not active in a repeat.

SMILES	IDE exosite inh
O=C(c1ccncc1)N1CCCCN2[C@H](CO)[C@@H](c3ccc(-c4ccccc4)cc3)[C@@H]2C1	0.823
O=C(c1cccc(F)c1)N1CCCCN2[C@H](CO)[C@@H](c3ccc(/C=C/c4ccccc4)cc3)[C@@H]2C1	2.39
CCC(=O)N1CCCCN2[C@H](CO)[C@@H](c3ccc(C#CCOC)cc3)[C@@H]2C1	2.35
COCC(=O)N1CCCCN2[C@H](C1)[C@H](c1ccc(-c3ccc(F)cc3)cc1)[C@@H]2CO	3.32
COc1ccc(-c2ccc([C@@H]3[C@H](C#N)N(C(=O)NC(C)C)[C@H]3CO)cc2)cc1	0.0838
Cc1cccc(S(=O)(=O)N2CCCCN3[C@H](CO)[C@H](c4ccc(-c5cccnc5)cc4)[C@@H]3C2)c1	4.44
N#Cc1ccc(-c2ccc([C@@H]3[C@@H](CO)N4C(=O)CN(C(=O)C5CCCC5)C[C@@H]34)cc2)cc1	2.29
COc1ccccc1-c1ccc(C2[C@@H]3CN(S(=O)(=O)c4ccc(C)cc4)C[C@H]2N3)cc1 (some centres not stated)	-1.17
COc1cccc(C#Cc2ccc([C@@H]3[C@@H](C#N)N(C(=O)C4CC4)[C@H]3CO)cc2)c1	2.36
O=C(CN1CCOCC1)N1CCCCN2[C@H](CO)[C@@H](c3ccc(Br)cc3)[C@H]2C1	-0.735
OC[C@H]1[C@@H](c2ccc(-c3ccc(F)cc3)cc2)[C@H]2CN(Cc3cccnc3)CCCCN21	3.43
CC(=O)N1CCCCN2[C@@H](CO)[C@H](c3ccc(-c4ccccc4)cc3)[C@@H]2C1	-0.865
COc1cccc(-c2ccc([C@H]3[C@H](CO)N4CCCCN(S(=O)(=O)c5cn(C)cn5)C[C@@H]34)cc2)c1	-0.354
CC(C)CC#Cc1ccc([C@H]2[C@@H](CO)N3C(=O)CN(C(=O)c4cccc(F)c4)C[C@@H]23)cc1	-0.728
COc1ccc(-c2ccc(C3[C@H]4CNC[C@@H]3N4S(=O)(=O)Cc3ccccc3)cc2)cc1 (some centres not stated)	0.067
COc1cccc(-c2ccc([C@H]3[C@@H](CO)N4C(=O)CN(C(=O)C5CC5)C[C@@H]34)cc2)c1	-6.51*
O=C(CC1CC1)N1CC(=O)N2[C@H](C1)[C@H](c1ccc(C#Cc3ccccc3)cc1)[C@@H]2CO	-15.9*
CCC(=O)N1CCCCN2[C@H](C1)[C@H](c1ccc(C#Cc3ccccc3)cc1)[C@@H]2CO	-4.62*
COc1cccc(S(=O)(=O)N2CCCCN3[C@@H](CO)[C@@H](c4ccc(-c5cccnc5)cc4)[C@@H]3C2)c1	-6.27*
CN(C)CC#Cc1ccc([C@@H]2[C@H]3CN(CC4CCOCC4)CCCCN3[C@H]2CO)cc1	1.58
CS(=O)(=O)N1CCCCN2[C@H](C1)[C@H](c1ccc(Br)cc1)[C@@H]2CO	-0.69
CCC(=O)N1CC(=O)N2[C@H](CO)[C@H](c3ccc(C#CCc4ccccc4)cc3)[C@@H]2C1	-5.83*
COc1cccc(-c2ccc([C@H]3[C@@H](CO)N4CCCCN(S(=O)(=O)c5cn(C)cn5)C[C@@H]34)cc2)c1	0.929
O=C(c1ccncc1)N1CC(=O)N2[C@H](CO)[C@@H](c3ccc(C#CCC4CCCC4)cc3)[C@@H]2C1	0.712
COc1ccc(NC(=O)N2CCCCN3[C@H](CO)[C@H](c4ccc(-c5ccccc5C)cc4)[C@H]3C2)cc1	-4.26*
SMILES	IDE exosite inh
O=C(Nc1ccc(F)cc1)N1[C@H](CO)[C@@H]2c3ccccc3NC[C@@H]21	2.74
O=C1CN(Cc2ccccc2)C[C@H]2[C@@H](c3ccc(-c4cccnc4)cc3)[C@H](CO)N12	1.31
CC(C)C#Cc1ccc([C@@H]2[C@@H](CO)N3C(=O)CN(S(=O)(=O)c4ccccc4)C[C@H]23)cc1	-1.02
COc1ccc(-c2ccc([C@@H]3[C@@H](CO)N4CCCCN(C(=O)NC(C)C)C[C@@H]34)cc2)cc1	-4.12*
CN(C)C(=O)c1ccc(-c2ccccc2[C@H]2[C@@H](C#N)N(C(=O)C3CCC3)[C@@H]2CO)cc1	2.09
OC[C@H]1[C@@H](c2ccc(-c3ccccc3F)cc2)[C@H]2CN(Cc3ccncc3)CCCCN21	-2.34
Cc1ccccc1-c1ccc(C2[C@H]3CNC[C@@H]2N3Cc2cncnc2)cc1 (some centres not stated)	-1.33
O=C(CN1CCOCC1)N1CCCCN2[C@H](CO)[C@H](c3ccc(/C=C/c4ccccc4)cc3)[C@@H]2C1	-9.28*
C[C@@H]1CN([C@H](C)CO)C(=O)c2c(c3ccccc3n2C)-c2ccccc2CO[C@H]1CN(C)C(=O)Nc1ccc2c(c1)OCO2	-1.15
O=C(CC1CC1)N1CC(=O)N2[C@H](CO)[C@@H](c3ccc(C#Cc4ccc(F)cc4)cc3)[C@H]2C1	0.266
CN(C)C(=O)C[C@@H]1CC[C@H]2[C@@H](COC[C@@H](O)CN2S(=O)(=O)c2ccccc2Cl)O1	1.37
N#C[C@@H]1[C@@H](c2ccc(-c3ccncc3)cc2)[C@@H](CO)N1C(=O)Cc1ccccc1	2
COc1cccc(-c2ccc([C@H]3[C@H](CO)N4C(=O)CN(C(=O)NC(C)C)C[C@@H]34)cc2)c1	-6.95*
O=C(C[C@@H]1C=C[C@H](NS(=O)(=O)c2ccccc2)[C@H](CO)O1)NCCN1CCCCC1	0.55
OC[C@@H]1[C@H](c2ccc(-c3ccccc3)cc2)[C@H]2CN(Cc3ccccn3)CCCCN12	-0.236
C/C=C/c1ccc([C@H]2[C@@H](C#N)N(C(=O)c3cccnc3)[C@@H]2CO)cc1	1.05
CCc1sc(N2[C@H](C#N)[C@H](c3ccccc3-c3ccccc3)[C@H]2CO)nc1C	-0.545
CO[C@H]1CN(C)C(=O)c2ccc(NC(=O)Nc3ccccc3F)cc2OC[C@H](C)N(CC2CC2)C[C@H]1C	0.585
CCN1[C@@H]2c3ccc(-c4ccccc4OC)c(=O)n3C[C@H]1[C@H](CO)[C@H]2C(=O)NCc1ccccn1	1.34
Cc1cccc(-c2ccc([C@@H]3[C@@H](CO)N4CCCCN(Cc5cncnc5)C[C@H]34)cc2)c1	-4.56*
O=C(C[C@@H]1C[C@H]2c3cc(NC(=O)C4CCOCC4)ccc3O[C@H]2[C@H](CO)O1)NCCN1CCCCC1	-0.181
CN1C(=O)c2cc(NC(=O)Cc3cccs3)ccc2OC[C@@H]2O[C@H](CC(=O)NCCc3ccncc3)CC[C@@H]21	0.0604
O=C(Nc1ccccc1F)N1CCCCN2[C@H](C1)[C@H](c1ccc(C#Cc3ccccc3)cc1)[C@@H]2CO	-2.15
COc1ccc2c3c([nH]c2c1)[C@@H](CO)N(C(=O)NC1CCCC1)CC31CN(C(=O)Nc2cccc(F)c2)C1	-0.588
C[C@H](CO)N1C[C@H](C)[C@H](CN(C)S(=O)(=O)c2ccc(F)cc2)OCCCC[C@H](C)Oc2ccc(N(C)C)cc2C1=O	-0.0231
SMILES	IDE exosite inh
O=C(C1CCOCC1)N1CC(=O)N2[C@@H](CO)[C@H](c3ccc(C#Cc4cccc(F)c4)cc3)[C@@H]2C1	-6.61*
COc1ccc(C#Cc2ccc([C@H]3[C@H](CO)N4C(=O)CN(C(=O)c5ccc(F)cc5)C[C@@H]34)cc2)cc1	0.553
O=S(=O)(c1ccccc1F)N1CCCCN2[C@@H](CO)[C@H](c3ccc(-c4cncnc4)cc3)[C@@H]2C1	5.38
COc1cccc(S(=O)(=O)N2C[C@@H]3N[C@H](C2)C3c2ccc(-c3ccccc3C)cc2)c1 (some centres not stated)	-9.86*!
Cc1ccc(-c2ccc([C@@H]3[C@@H](CO)N4CCCCN(Cc5cncnc5)C[C@@H]34)cc2)cc1	-0.541
CC(C)CN(C[C@H]1N[C@H](CO)[C@H]1c1ccccc1)C(=O)CN(C)C	0.748
COc1ccc(NC(=O)N[C@H]2CC[C@@H](CCNC(=O)CN3CCOCC3)O[C@H]2CO)cc1	1.36
